Values without a mark were called inactive. Inconclusive results are not listed. The source made the active and inactive calls. Unless noted, calls come from the whole dose curve; as a rule, active = well fitted curve in the direction sought with a large enough effect; inconclusive = small, poorly fitted or top-dose-only effect, or another doubt; inactive = no such curve, though single readings can be large; an effect the other way counts as inactive or inconclusive.

Experiment [1] addresses Lysosomal acid glucosylceramidase (Homo sapiens) (UniProt P04062). Kind of experiment: Glucocerebrosidase-p2 (AID 348; in the data active = potency below about 10 µM; note: potency is the fitted concentration of half-maximal effect). The following applies: purified GBA, blue fluorogenic substrate, 40 min. The method, boiled down: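 Normal human glucocerebrosidase (0.2 nM) with blue fluorogenic substrate (80 uM final) in citrate/phosphate pH 5.9 with 10mM sodium taurocholate, 0.01% tween-20; 40 min RT, NaOH/glycine stop; fluorescence Ex 365/Em 440; AC50 from a titration from 0.6 nM upwards.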

Experiment [2] is described as follows: AP1 Signaling Pathway (AID 357; active = well fitted curve in either direction with a large enough effect, not every such curve was filed as active;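 note: ME-180 reporter cells stimulated with EGF at its EC50 level; % is set by controls: 0 for no effect and ±100 for the full control effect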). The following applies: ME-180 AP-1-bla reporter, EGF-induced, beta-lactamase ratio, 5 h; at 7.69 µM (top of the series) unless noted. Put shortly: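 First, ME-180 AP-1-bla cells were cultured overnight at 37 °C in low-serum Opti-MEM. Next, titrated compounds with EC50 EGF were incubated 5 hours. Finally, CCF4 was added for 2.5 hours and the 460/530 nm ratio recorded.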

Experiment [3] concerns the target Cytochrome P450 1A2 (Homo sapiens) (UniProt P05177). Kind of experiment: p450-cyp1a2 (AID 410; calls by dose curve;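 note: -100% = full effect of reference inhibitor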). The settings on record: recombinant CYP1A2, luciferin-ME demethylation, luminescence; series mostly up to 57 µM. The method, boiled down:
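O-Demethylation of luciferin 6' methyl ether by human CYP1A2 is monitored as luciferase luminescence. Substrate sits at Km (100uM); enzyme is 20nM. Values are scaled to 57 uM furafylline as maximal inhibition.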

Experiment [4] in a line: Stat Signaling Pathway (AID 446; active = well fitted curve in either direction with a large enough effect, not every such curve was filed as active;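 note: ME-180 cervical cancer cells given 40 pM IL-6 alongside compound; SIE-controlled beta-lactamase reporter measured as 460/530 nm FRET emission ratio; % is set by controls: 0 for no effect and ±100 for the full control effect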). The settings on record: ME-180 (cervical carcinoma) SIE beta-lactamase reporter, IL-6 stimulated, 5 h; at 7.69 µM (top of the series) unless noted. The method, boiled down: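 Overnight-plated ME-180 cells bearing a STAT Inducible Element beta-lactamase reporter; 5 h co-exposure to compound and 40 pM IL-6; values normalized to 300 pM IL-6 and 125 nM JAK inhibitor controls.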

Experiment [5] addresses Glucocorticoid receptor (Homo sapiens) (UniProt P04150). Description: GR-GFP Redistribution (AID 450;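 active = compounds whose dose series gives a full or clear partial fitted curve of increased nuclear translocation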; note: potency is the fitted concentration of half-maximal effect). The settings on record: U2OS GR-GFP nuclear translocation, laser cytometry, 2 h.
Experiment [6] has the same target. Description: GR-EFC Redistribution (AID 451; calls by dose curve; note: potency is the fitted concentration of half-maximal effect). The following applies: CHO-K1 GR-EFC translocation, beta-gal luminescence, 2 h. Put shortly: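 Translocation of GR-ED fusion to nuclear EA restores b-gal, read by luminescence after 1 h room-temperature detection. Engineered CHO-K1 biosensor cells, 1,000/well, exposed 2 h at 37 C to titrations up to 46 uM final.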
Experiment [7] concerns the target Mitogen-activated protein kinase 10 (Mus musculus) (UniProt Q61831). Description: JNK3 AlphaScreen Assay (AID 530; active = well fitted curve in either direction with a large enough effect, not every such curve was filed as active;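 note: kinase came from lysate of stimulated human HepG2 cells; signal reports phosphorylation of biotinylated GST-cJun 1-79 at Ser73 with 10 µM ATP; % is set by controls: 0 for no effect and ±100 for the full control effect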). The settings on record: JNK3 lysate, c-Jun phosphorylation; series mostly up to 57.1 µM. Put shortly: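 qHTS titrations with 15 min compound pre-incubation before adding ATP (10 uM final). Read-out: AlphaScreen of Ser73-phosphorylated biotin-GST-cJun using HepG2 lysate JNK3 activated by IL-1β and TNFα.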
In general terms: In Alpha technology, singlet oxygen from a donor bead excites a nearby acceptor bead.

Experiment [8] addresses 3',5'-cyclic-AMP phosphodiesterase 4B (Homo sapiens) (UniProt Q07343). Kind of experiment: qHTS Assay for Inhibitors of PDE-IV (AID 607; active = well fitted activation curve with a large enough effect in the main read-out, with a control signal flat, not every such curve was filed as active; note: % of control where 0% means no effect). The following applies: HEK293 ACTOne CNG channel cells, membrane potential fluorescence; series mostly up to 22.9 µM. Put shortly:
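Live HEK293 cells with a modified cyclic nucleotide-gated (CNG) channel report intracellular cAMP via membrane-potential dye fluorescence (ex 535/em 590 nm). Endogenous PDE-IV was targeted. Compounds were tested at up to 22.9 uM final; RO 20-1724 100 uM served as control.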
A general note: qHTS replaces the single test concentration by a dilution series.

The target of experiment [9] is Cytochrome P450 2C9 (Homo sapiens) (UniProt P11712). Description: qHTS Assay for Inhibitors and Substrates of Cytochrome P450 2C9 (AID 883). Note: potency is the fitted concentration of half-maximal effect; nearly all actives have a fitted effect of over 60% in size. The settings on record: recombinant CYP2C9, luciferin-H luminescence, 60 min; series mostly up to 57.1 µM. The method, boiled down: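 Inhibition of CYP2C9 is scored as loss of luminescence, with 57uM sulphaphenazole defining 100% inhibition. Substrate Luciferin-H is used at 100uM, equal to its KM; enzyme at 10nM in 25mM KPO4, 60 min at 37C with NADPH regeneration.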

Experiment [10] addresses Cytochrome P450 2C19 (Homo sapiens) (UniProt P33261). Description: qHTS Assay for Inhibitors and Substrates of Cytochrome P450 2C19 (AID 899). Note: potency is the fitted concentration of half-maximal effect; nearly all actives have a fitted effect of over 60% in size. The following applies: recombinant CYP2C19, luciferin-H EGE luminescence; series mostly up to 57.1 µM. The method, boiled down:
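5nM enzyme + 10uM Luciferin-H EGE (=KM), 50mM KPO4; cpd pin-transferred, 10 min 37C; NADPH regen, 60 min 37C; stopped w/ luciferin detection reagent, 20 min; luminescence. Normalized to 57uM ketoconazole (AC100).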

Experiment [11] in a line: Cell Viability qHTS for small molecule stabilizers of the endoplasmic reticulum resident proteome (AID 1508629).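 Note: potency is the fitted concentration of half-maximal effect; compound exposure about 46 h in total before the viability read.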 The settings on record: cell viability counter-screen, 100 nM thapsigargin for final 4 h.
Experiment [12] has as its target Rap guanine nucleotide exchange factor 3 (Homo sapiens) (UniProt O95398). Description: Confirmatory qHTS for agonist of cAMP-regulated guanine nucleotide exchange factor 3 (EPAC1) (AID 1645881).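 Note: EPAC1 catalysed release of BODIPY-GDP from Rap1B seen as fluorescence loss; nearly all actives have a fitted effect of over 75% in size.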 The following applies: EPAC1 Rap1B BODIPY-GDP exchange fluorescence, 100% = cAMP control response; series mostly up to 154 µM.
The target in experiment [13] is Rap guanine nucleotide exchange factor 4 (Homo sapiens) (UniProt Q8WZA2). Description: Confirmatory qHTS for agonist of cAMP-regulated guanine nucleotide exchange factor 4 (EPAC2) (AID 1645884).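 Note: nucleotide exchange releases bodipy-GDP from Rap1 and this lowers its fluorescence; % is set by controls: 0 for no effect and ±100 for the full control effect; nearly all actives have a fitted effect of over 65% in size.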 The settings on record: EPAC2 GEF activity, Rap1B-BODIPY-GDP fluorescence, percent relative to cAMP agonist control; series mostly up to 154 µM.
For experiment [14] the target is unchanged. Description: Confirmatory qHTS for antagonist of cAMP-regulated guanine nucleotide exchange factor 4 (EPAC2) (AID 1645885). Note: % is set by controls: 0 for no effect and ±100 for the full control effect; nearly all actives have a fitted effect of over 25% in size. The settings on record: EPAC2 Rap1B-BODIPY-GDP exchange fluorescence, biochemical; series mostly up to 114 µM.
Experiment [15] deals with Glutathione peroxidase 1 (Homo sapiens) (UniProt P07203). Kind of experiment: Primary qHTS Assay for Inhibitors of Recombinant Selenoprotein Glutathione Peroxidase 1 (GPX1) (AID 1845191). For activity, negative = inhibition: % is set by controls: 0 for no effect and ±100 for the full control effect. Note: nearly all actives have a fitted effect of over 65% in size. The following applies: recombinant GPX1, GR-coupled NADPH fluorescence, 15 min; series mostly up to 48.8 µM. The method, boiled down:
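NADPH consumption tracked by fluorescence at 340/450 nm between t=0 and t=15 min, room temperature. Final mix: 10 nM GPX1, 100 nM glutathione reductase, 1 mM GSH, 0.5 mM NADPH, 0.5 mM cumene hydroperoxide, 0.01% BSA; 30 min compound–enzyme preincubation.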

Experiment [16] addresses Phospholipid hydroperoxide glutathione peroxidase GPX4 (Homo sapiens) (UniProt P36969). Kind of experiment: Primary qHTS Assay for Inhibitors of Recombinant Selenoprotein Glutathione Peroxidase 4 (GPX4) (AID 1845192). Note: % is set by controls: 0 for no effect and ±100 for the full control effect; nearly all actives have a fitted effect of over 65% in size. The following applies: recombinant GPX4, GR-coupled NADPH fluorescence, 15 min; series mostly up to 50 µM. Put shortly: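 NADPH consumption followed by fluorescence at 340/450 nm, t=0 and after 15 min at room temperature. Reaction started with cumene hydroperoxide (0.5 mM final) after 30 min compound–GPX4 preincubation; final 200 nM GPX4, 100 nM GR, 1 mM GSH, 0.5 mM NADPH.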

For experiment [17], the target named is DNA dC->dU-editing enzyme APOBEC-3G (Homo sapiens) (UniProt Q9HC16). Description: qHTS for inhibitors of Vif-A3G interactions: Validation (AID 588379). Note: 0% is about no effect. The following applies: Vif-A3G protein interaction assay; series mostly up to 46.1 µM. Put shortly:
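Yellow fluorescence (Ex 488, Em 500-530) of Vif-coexpressing HeLa A3G-eYFP cells, scanned by Acumen cytometer, reports blocked A3G degradation. Cells plated at 700/well overnight at 37 deg C before compound addition, then a further overnight compound incubation at 37 deg C.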

A short description of experiment [18]: Viability counterscreen for agonist of constitutive androstane receptor (CAR) against the NCATS DSHEA and TCM libraries (AID 1794838).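 Note: HepG2 cells with CYP2B6 reporter and hCAR plus 0.75 µM PK11195 antagonist; cells exposed to compound for 24 h; 0% is about no effect.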 The settings on record: HepG2 cell viability counterscreen, CAR agonist assay, co-treated with 0.75 µM CAR antagonist; series mostly up to 40 µM. Put shortly:
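In agonist mode, PK11195 is added at 0.75 uM final to HepG2-CYP2B6-hCAR cells dosed with test substances. Cultures incubate 24 h at 37C before a protease-based fluorogenic viability readout.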
In general terms: Counterscreens check selectivity or assay interference.

Experiment [19] in a line: HepG2 viability counterscreen (readout 2: ATP content) against the NCATS DSHEA and TCM libraries (AID 1794840).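 Note: HepG2 cells exposed to substances for about 24 h; 0% is about no effect.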 The settings on record: ATP content luminescence; series mostly up to 27.3 µM. Put shortly:
(§1)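 Cytotoxicity was assessed in HepG2 cells plated at 1,000 cells/well and exposed for about 24 hours to a concentration series. Protease activity and ATP content were measured sequentially in each well.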

Experiment [20] is described as follows: HepG2 viability counterscreen (readout 1: protease activity) against the NCATS DSHEA and TCM libraries (AID 1794841).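 Note: cells exposed to compounds for about 24 h before the protease read; 0% is about no effect.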 The settings on record: qHTS concentration series; series mostly up to 27.3 µM. The method, boiled down: as §1

Chain of Glutathione peroxidase 1 (Homo sapiens) (P07203 whole entry, looked up): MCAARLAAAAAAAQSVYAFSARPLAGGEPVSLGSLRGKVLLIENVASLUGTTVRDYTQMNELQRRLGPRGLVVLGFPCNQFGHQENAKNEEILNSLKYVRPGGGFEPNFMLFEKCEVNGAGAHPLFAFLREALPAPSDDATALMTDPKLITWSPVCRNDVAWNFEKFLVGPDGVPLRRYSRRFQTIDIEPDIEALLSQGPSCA
Chain of Rap guanine nucleotide exchange factor 4 (Homo sapiens) (Q8WZA2 whole entry, looked up): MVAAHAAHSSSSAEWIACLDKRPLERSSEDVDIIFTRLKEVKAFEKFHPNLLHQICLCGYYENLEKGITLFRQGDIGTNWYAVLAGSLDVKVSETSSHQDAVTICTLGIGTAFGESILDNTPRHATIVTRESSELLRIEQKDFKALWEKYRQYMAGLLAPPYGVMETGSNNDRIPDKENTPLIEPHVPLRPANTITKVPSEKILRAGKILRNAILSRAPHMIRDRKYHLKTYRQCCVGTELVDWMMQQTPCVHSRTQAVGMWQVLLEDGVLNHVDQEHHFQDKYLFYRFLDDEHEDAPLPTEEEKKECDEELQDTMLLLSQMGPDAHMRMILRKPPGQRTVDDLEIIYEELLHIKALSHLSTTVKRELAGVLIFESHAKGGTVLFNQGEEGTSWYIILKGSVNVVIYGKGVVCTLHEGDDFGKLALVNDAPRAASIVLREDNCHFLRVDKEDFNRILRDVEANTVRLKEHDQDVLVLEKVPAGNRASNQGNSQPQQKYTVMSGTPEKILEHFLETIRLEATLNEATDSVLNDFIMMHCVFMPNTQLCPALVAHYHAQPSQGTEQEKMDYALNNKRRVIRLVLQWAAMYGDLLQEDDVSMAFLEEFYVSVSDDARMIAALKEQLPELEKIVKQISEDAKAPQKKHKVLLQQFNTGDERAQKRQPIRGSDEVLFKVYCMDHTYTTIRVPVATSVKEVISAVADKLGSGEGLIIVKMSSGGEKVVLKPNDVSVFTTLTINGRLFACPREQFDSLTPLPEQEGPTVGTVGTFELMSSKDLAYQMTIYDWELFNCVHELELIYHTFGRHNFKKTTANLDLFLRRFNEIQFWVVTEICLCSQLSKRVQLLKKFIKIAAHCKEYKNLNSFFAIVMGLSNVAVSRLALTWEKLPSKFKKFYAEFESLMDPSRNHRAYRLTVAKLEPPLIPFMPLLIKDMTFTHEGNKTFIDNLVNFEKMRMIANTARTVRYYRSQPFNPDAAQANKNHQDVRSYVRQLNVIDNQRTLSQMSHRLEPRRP
Chain of Glucocorticoid receptor (Homo sapiens) (P04150 whole entry, looked up, the tested form may be a part): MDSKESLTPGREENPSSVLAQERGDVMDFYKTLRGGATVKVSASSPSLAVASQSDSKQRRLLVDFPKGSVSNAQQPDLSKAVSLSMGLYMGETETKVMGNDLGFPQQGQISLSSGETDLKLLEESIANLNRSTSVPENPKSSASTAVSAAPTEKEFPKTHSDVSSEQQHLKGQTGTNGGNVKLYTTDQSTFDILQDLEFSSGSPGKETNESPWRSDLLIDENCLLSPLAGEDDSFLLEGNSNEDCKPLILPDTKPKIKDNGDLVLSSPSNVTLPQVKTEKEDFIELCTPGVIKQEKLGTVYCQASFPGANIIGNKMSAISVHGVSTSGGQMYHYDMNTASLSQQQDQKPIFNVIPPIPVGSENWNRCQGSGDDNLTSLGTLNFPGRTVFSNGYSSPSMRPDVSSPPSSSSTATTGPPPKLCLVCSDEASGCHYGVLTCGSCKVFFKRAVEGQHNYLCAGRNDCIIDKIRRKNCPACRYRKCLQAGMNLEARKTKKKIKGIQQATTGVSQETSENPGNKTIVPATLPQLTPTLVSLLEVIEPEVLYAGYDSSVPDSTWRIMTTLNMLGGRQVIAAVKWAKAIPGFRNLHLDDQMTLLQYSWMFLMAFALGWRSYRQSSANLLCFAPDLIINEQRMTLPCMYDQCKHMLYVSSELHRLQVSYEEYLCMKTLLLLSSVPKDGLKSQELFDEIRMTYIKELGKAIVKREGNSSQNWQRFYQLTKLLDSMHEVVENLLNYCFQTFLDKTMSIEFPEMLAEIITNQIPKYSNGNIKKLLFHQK
Chain of Lysosomal acid glucosylceramidase (Homo sapiens) (P04062 whole entry, looked up): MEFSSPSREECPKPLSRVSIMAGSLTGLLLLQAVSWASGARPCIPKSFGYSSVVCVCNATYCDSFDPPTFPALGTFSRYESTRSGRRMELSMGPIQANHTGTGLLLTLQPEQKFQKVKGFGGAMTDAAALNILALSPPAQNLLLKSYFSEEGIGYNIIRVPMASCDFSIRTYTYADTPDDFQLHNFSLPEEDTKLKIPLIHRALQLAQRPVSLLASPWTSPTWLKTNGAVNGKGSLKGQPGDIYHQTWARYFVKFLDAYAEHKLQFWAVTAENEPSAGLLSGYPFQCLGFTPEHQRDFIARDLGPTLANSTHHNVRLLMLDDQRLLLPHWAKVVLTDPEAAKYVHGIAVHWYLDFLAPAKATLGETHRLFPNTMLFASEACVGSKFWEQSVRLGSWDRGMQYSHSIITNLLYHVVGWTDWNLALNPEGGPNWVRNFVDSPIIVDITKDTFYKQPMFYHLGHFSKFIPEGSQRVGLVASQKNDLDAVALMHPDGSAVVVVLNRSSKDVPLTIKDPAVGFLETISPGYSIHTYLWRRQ
Chain of Phospholipid hydroperoxide glutathione peroxidase GPX4 (Homo sapiens) (P36969 whole entry, looked up): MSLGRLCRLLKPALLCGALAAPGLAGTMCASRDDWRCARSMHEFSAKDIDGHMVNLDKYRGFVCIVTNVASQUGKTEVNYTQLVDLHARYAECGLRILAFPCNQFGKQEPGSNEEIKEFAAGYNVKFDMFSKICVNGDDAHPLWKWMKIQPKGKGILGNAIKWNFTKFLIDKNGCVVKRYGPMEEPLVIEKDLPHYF
Chain of Cytochrome P450 1A2 (Homo sapiens) (P05177 whole entry, looked up): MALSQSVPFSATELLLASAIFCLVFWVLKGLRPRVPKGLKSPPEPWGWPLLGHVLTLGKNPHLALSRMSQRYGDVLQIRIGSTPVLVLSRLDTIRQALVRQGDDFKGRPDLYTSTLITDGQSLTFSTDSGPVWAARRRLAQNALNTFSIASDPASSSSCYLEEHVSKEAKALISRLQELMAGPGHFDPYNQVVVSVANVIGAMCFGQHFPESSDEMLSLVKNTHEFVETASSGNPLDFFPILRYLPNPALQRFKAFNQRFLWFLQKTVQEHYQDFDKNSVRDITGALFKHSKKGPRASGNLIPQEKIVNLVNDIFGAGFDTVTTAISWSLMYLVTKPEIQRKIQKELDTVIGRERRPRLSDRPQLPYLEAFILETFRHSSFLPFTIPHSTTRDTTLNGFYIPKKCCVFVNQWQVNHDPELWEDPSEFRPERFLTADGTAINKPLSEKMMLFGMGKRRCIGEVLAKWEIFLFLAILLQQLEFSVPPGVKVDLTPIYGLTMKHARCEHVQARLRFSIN
Chain of Cytochrome P450 2C9 (Homo sapiens) (P11712 whole entry, looked up): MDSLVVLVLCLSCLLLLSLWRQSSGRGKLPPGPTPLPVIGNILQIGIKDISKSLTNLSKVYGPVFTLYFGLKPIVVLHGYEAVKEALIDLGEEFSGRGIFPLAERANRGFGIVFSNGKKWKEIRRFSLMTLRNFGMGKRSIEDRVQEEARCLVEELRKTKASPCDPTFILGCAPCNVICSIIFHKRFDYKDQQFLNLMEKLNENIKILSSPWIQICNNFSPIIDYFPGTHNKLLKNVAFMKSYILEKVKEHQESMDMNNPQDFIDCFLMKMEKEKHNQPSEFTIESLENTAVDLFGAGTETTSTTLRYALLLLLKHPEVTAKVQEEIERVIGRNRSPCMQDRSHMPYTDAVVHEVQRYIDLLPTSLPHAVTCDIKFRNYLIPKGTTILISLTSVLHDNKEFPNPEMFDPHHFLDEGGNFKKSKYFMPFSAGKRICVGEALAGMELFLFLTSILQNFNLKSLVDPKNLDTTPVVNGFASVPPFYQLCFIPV
Chain of DNA dC->dU-editing enzyme APOBEC-3G (Homo sapiens) (Q9HC16 whole entry, looked up): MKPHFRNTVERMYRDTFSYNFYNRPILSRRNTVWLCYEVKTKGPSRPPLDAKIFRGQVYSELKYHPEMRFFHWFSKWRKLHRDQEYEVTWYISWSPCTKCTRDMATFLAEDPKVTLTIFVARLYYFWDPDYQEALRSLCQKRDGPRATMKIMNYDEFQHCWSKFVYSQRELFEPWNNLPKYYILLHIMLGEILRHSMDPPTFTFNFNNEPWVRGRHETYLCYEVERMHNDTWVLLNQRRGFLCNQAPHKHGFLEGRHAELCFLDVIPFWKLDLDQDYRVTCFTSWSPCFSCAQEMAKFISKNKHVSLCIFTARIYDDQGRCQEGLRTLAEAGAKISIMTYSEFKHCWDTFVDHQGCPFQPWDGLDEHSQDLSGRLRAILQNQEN
Chain of Cytochrome P450 2C19 (Homo sapiens) (P33261 whole entry, looked up): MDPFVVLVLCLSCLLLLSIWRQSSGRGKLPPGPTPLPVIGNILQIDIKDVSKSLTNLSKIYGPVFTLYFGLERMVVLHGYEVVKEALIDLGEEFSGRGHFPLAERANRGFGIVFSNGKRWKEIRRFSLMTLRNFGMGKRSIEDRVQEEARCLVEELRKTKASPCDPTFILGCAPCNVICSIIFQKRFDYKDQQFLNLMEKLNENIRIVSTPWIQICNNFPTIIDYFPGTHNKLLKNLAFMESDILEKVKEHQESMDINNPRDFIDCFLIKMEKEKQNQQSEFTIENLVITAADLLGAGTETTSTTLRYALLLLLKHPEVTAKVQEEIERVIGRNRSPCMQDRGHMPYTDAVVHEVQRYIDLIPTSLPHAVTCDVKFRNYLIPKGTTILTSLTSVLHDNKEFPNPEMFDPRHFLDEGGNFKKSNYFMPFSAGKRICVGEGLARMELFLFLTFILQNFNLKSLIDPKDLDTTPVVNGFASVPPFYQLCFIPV

`CC(C)=CCc1c2c(c3occ(-c4ccc(O)c(O)c4)c(=O)c3c1O)C=CC(C)(C)O2`: the Potency in experiment [1] was above 11.4 µM; in [5], above 46 µM; in experiment [6], above 9.22 µM; in [9], 3.16 µM (active); in [10] it was 2 µM (active); in experiment [11], 7.94 µM (active). Moreover, the activity change, negative = inhibition in [2] was -0.16%; in [3], -3% [at 2.29 µM]; in experiment [7] it was -1.7% [at 11.4 µM]. Further, in [4], the activity, negative = inhibition was -4.46%. The Potency result in [8] and in experiment [14] was “inactive” each time. In addition, the result in experiment [12] and in experiment [13] was inactive.

Consider `CN(C)c1cc(NC(=O)CNC(C)(C)C)c(O)c2c1C[C@H]1C[C@H]3[C@H](N(C)C)C(=O)C(C(N)=O)=C(O)[C@]3(O)C(=O)C1=C2O`, for which the Potency result in experiment [15] and in experiment [16] was “inactive” each time.

In the case of `O=C1CC(c2ccc(O)cc2)Oc2cc(O)cc(O)c21` (stereo unspecified), in experiment [17], the call was inactive.

Consider `O=C(OC[C@H]1O[C@@H](OC(=O)c2cc(O)c(O)c(O)c2)[C@H](OC(=O)c2cc(O)c(O)c(O)c2)[C@@H](OC(=O)c2cc(O)c(O)c(O)c2)[C@@H]1OC(=O)c1cc(O)c(O)c(O)c1)c1cc(O)c(O)c(O)c1`, for which the outcome in [18], in experiment [19] and in experiment [20] was inactive.

On to `COc1cc(C(=O)O)ccc1NC(=O)[C@@H]1N[C@@H](CC(C)(C)C)[C@](C#N)(c2ccc(Cl)cc2F)[C@H]1c1cccc(Cl)c1F`, for which, in experiment [15], the Potency entry was “inactive”.

For the origin of these results see PubChem BioAssay (NCATS).
